KB-V1 cytotox: KB-V1 MDR subline cytotoxicity | KB-V1 MDR cells viability, CellTiter-Glo, 72 h | Potency, µM (series often up to 46.1 µM), usual class: cytotoxic | 400,000 compounds, 3.4% hits | AID 1347076; also: % is scaled to controls: 0 for no effect and ±100 for the full control effect; nearly all actives have a fitted effect of over 60% in size
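In this primary screen, KB-V1 cells overexpressing P-gp are incubated with library compounds (lowest to highest concentration) for 72 h at 37 degrees C before a luminescent ATP viability read.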
KB-3-1 cytotox: kills parental KB-3-1 adenocarcinoma cells; KB-3-1 viability, CellTiter-Glo ATP luminescence, 72 h; Potency, µM (titrated, usually from 46.1 µM), hits mostly cytotoxic; 400,000 compounds, 1.4% hits; AID 1347075; also: % is scaled to controls: 0 for no effect and ±100 for the full control effect; nearly all actives have a fitted effect of over 60% in size
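72 h, 37 °C compound treatment of KB-3-1 parental cells; CellTiter-Glo added, 10 min, luminescence read. Data corrected against DMSO-only plates and normalized before curve fitting.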
SW480 rerep: induces DNA re-replication in SW480 colon adenocarcinoma cells. SW480 DNA re-replication, Hoechst DNA content imaging, 48 h. Potency, µM (titrated, usually from 46.1 µM), without a hit: at the top dose re-replication activation, most hits filed as activators. 340,000 compounds, 1.8% hits; also: % of control where 0% means no effect; nearly all actives have a fitted effect of over 55% in size
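First, 250 cells per well were seeded. Next, compound or vehicle (23 nL) was pinned in, plates sat 48 hr at 37 C. Finally Hoechst was added for 40 min before fluorescence scanning.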
ELG1 repair inh: ELG1-dependent DNA repair inhibition | HEK293T ELG1-luciferase reporter, luminescence, 16 h; DNA damage induced by 5-fluorouridine | Potency, µM (highest dose often 46.1 µM), without a hit: at the highest dose activity change, negative = inhibition, actives largely listed as inhibitors | 330,000 compounds, 2.3% hits | AID 504467; also: % is scaled to controls: 0 for no effect and ±100 for the full control effect; nearly all actives have a fitted effect of over 55% in size
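Reporter activity after DNA damage by 5-fluorouridine is monitored. Compound-treated cells incubate 16 hr at 37 °C, then ONE-Glo is added for 30 min before luminescence reading.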
MCF10A rerep: inducers of DNA re-replication in MCF 10A breast cells; Potency, µM (doses to about 46.1 µM), inactives show at the highest dose activity, positive = re-replication, most hits filed as activators; AID 624296; 350,000 compounds, 2.9% hits; MCF 10A DNA re-replication, Hoechst nuclear intensity, 48 h; also: % of control where 0% means no effect; nearly all actives have a fitted effect of over 50% in size
* hit, by the source's call; i = inactive; ? = inconclusive; · = no result given; ! = not active in a repeat. Compounds with a hit are over-represented: about 8.2% of the library has one in this group of screens. Calls follow the shape of the dose curve; as a rule, active = well fitted curve in the direction sought with a large enough effect; inconclusive = small, poorly fitted or top-dose-only effect, or another doubt; inactive = no such curve, though single readings can be large; an effect the other way counts as inactive or inconclusive. Potency is read from the fitted curve at half-maximal effect.

SMILES | KB-V1 cytotox | KB-3-1 cytotox | SW480 rerep | ELG1 repair inh | MCF10A rerep
COC(=O)c1ccc(-c2nc3ccccc3[nH]2)cc1 | 18.4µM* | ? | · | ? | -2.6%
COc1ccc(C(=O)Oc2cc3c4c(c2)C(C)=CC(C)(C)N4C(=O)C3=O)cc1OC | i | i | -0.8% | ? | -1.9%
COCCOC(=O)c1c(C)nc(SCC(=O)Nc2cccc3ccccc23)c(C#N)c1-c1ccco1 | ? | i | 0.5% | 13µM* | 13.1%
COc1ccc(NC(=O)CSC2=Nc3ccccc3C3=NC(CCC(=O)NCc4cccs4)C(=O)N23)cc1 (centres undefined) | i | i | · | · | ·
CCOc1ccc(CCn2c(-c3ccco3)nc3ccccc3c2=O)cc1OCC | 7.31µM* | ? | ? | 9.2µM* | ?
Cc1cc(C(=O)N2CCC2(C)C(=O)NCCC#N)nn1C (centres undefined) | i | i | · | · | ·
Cn1c(-c2sc3ccccc3c2Cl)n[nH]c1=S | 16.4µM* | 20.6µM* | -3.4% | 4.4% | -0.3%
COc1ccc(-c2csc(N(CCCN(C)C)C(=O)c3cccs3)n2)cc1 | 7.31µM* | i | 15.8% | -7.0% | 13.8%
C[C@H]1CN([C@@H](C)CO)C(=O)CCCn2cc(nn2)CO[C@@H]1CN(C)C(=O)Nc1ccc(N2CCN(C)CC2)cc1 | i | i | · | · | ·
O=C(c1sc2ccccc2c1Cl)N1CCN(CCc2ccccn2)CC1 | ? | ? | -7.9% | 0.0% | 1.1%
C/C(=N\NC(=O)c1ccccc1[N+](=O)[O-])c1c(O)cc(C)oc1=O | i | i | -7.3% | 8.6% | -6.0%
Cc1ccc(Cn2c(=N)c(C(=O)NC3CCCCC3)cc3c(=O)n4ccccc4nc32)cc1 | i | i | 2.31µM* | 7.5% | 2.59µM*
COc1ccc(NC(=O)COC(=O)c2cc(OC)c(OC)cc2NC(=O)c2ccco2)cc1OC | i | i | 10.3µM* | 23.1µM* | ?
O=C(Nc1nc(-c2cc(Cl)sc2Cl)cs1)c1ccccc1 | i | ? | -1.0% | ? | 20.6µM*
COc1cccc(S(=O)(=O)N(C)C[C@H]2Oc3ncc(Br)cc3C(=O)N([C@@H](C)CO)C[C@@H]2C)c1 | i | i | · | · | ·
Cc1ccccc1-c1cc(C(=O)Nc2sc(C(=O)OC(C)C)c(C)c2C#N)c2ccccc2n1 | 8.2µM* | 5.17µM* | ? | 23.1µM* | ?
CCC(C)Sc1nc2c(c(=O)[nH]c(=O)n2C)n1Cc1ccc(Cl)cc1 (centres undefined) | 9.2µM* | ? | 12.5% | -19.8% | ?
COc1ccccc1N(CC(=O)Nc1ccc(Cc2ccncc2)cc1)S(=O)(=O)c1ccccc1 | i | i | -86.8% | 18.3µM* | ?
Cc1ccc(Cc2c(C)c(C#N)c3[nH]c4ccccc4n3c2=O)cc1 | i | ? | -28.2% | 18.3µM* | ?
CCOC(=O)C1=C(O)c2ccccc2C(=O)/C1=C\c1ccc(C)cc1 | ? | ? | ? | ? | 20.6µM*
CCOC(=O)C1CCN(S(=O)(=O)Cc2ccccc2)C1=O (centres undefined) | i | i | -3.6% | 8.7% | -1.2%
CCc1ccc(-n2c(SCC(=O)c3ccc4c(c3)NC(=O)CO4)nc3ccccc3c2=O)cc1 | ? | 20.6µM* | 1.2% | ? | -3.6%
CCN(CC)CCCN(C(=O)c1ccc(OC)cc1)c1nc(-c2ccc(OC)cc2)cs1 | i | ? | ? | ? | ?
Cc1ccc(-n2c(C)cc(C(=O)COC(=O)c3c(C)noc3C)c2C)cc1 | 6.51µM* | 18.4µM* | 15.7% | ? | 17.9%
COc1ccc(NC(=O)c2oc3ccc(S(=O)(=O)N4CCCCC4)cc3c2C)cc1Cl | ? | i | · | · | ·
SMILES | KB-V1 cytotox | KB-3-1 cytotox | SW480 rerep | ELG1 repair inh | MCF10A rerep
COc1ccc(Cl)cc1NS(=O)(=O)c1cccc(C(=O)NC2CC2)c1 | 18.4µM* | i | -5.3% | 0.0% | -4.6%
CCOC(=O)n1c(=O)n(C)c2ccc(Cl)cc21 | 8.2µM* | ? | -1.3% | ? | -9.6%
COC(=O)c1nn(-c2ccccc2)c(=O)cc1O | i | i | -17.6% | -0.3% | 0.1%
O=C(Nc1ccc(F)cc1)NC1(C(=O)NCc2ccc3c(c2)OCO3)CCCCC1 | 16.4µM* | i | 0.2% | -27.3% | ?
Cc1cccc(-c2noc(-c3ccc(NC4CCCC4)c([N+](=O)[O-])c3)n2)c1 | i | i | · | · | ·
COc1ccc(OC)c(/C=C/C(=O)N2CCN(S(=O)(=O)c3ccc(C)cc3C)CC2)c1 | 3.66µM* | ? | 13.6% | ? | 4.1%
CC(C)N1C(=O)/C(=C\c2nc3ccccc3c(=O)[nH]2)c2ccccc21 | i | 18.4µM* | ? | ? | ?
O=C(Cc1coc2cc(O)ccc12)NNC(=O)c1cccs1 | ? | i | 14.2% | 22.1% | ?
O=C(CSc1ncn[nH]1)Nc1ccccc1Sc1ccccc1 | 14.6µM* | i | 0.2% | -1.0% | 19.6%
O=C(CCN1C(=O)S/C(=C/c2ccccc2)C1=O)Nc1ccc(O)c(C(=O)O)c1 | i | i | -16.0% | 22.0% | 0.5%
CC(=O)NC[C@H]1O[C@@H](n2ccc(N)nc2=O)[C@H](O)[C@@H]1O | i | i | · | · | ·
Cc1ccc(/C=C/C(=O)c2ccc(C)cc2)cc1 | i | i | ? | ? | 15.7%
O=c1[nH]nc(Cc2ccc(-c3ccc(Cl)cc3)o2)c2ccccc12 | i | i | ? | -14.0% | 8.2µM*
CCOc1ccc(CC(=O)NNC(=S)NC)cc1 | i | i | -55.7% | 0.0% | 1.3µM*
COc1ccc(-c2nc(C)c(CCNC(=O)c3ccco3)s2)cc1 | ? | i | · | · | ·
COc1cc(OC)cc(-c2sc3ccc(OC)cc3c2C#CC2(N)CCCCC2)c1 | ? | ? | 18.4µM* | -1.2% | 14.6µM*
Cc1ccc(NC(=O)CCC(=O)NNC(=O)Cc2ccccc2)cc1C | i | i | 5.9% | 5.0% | 1.84µM*
COc1ccc(CCNC(=O)CSCc2ccc(Cl)cc2)cc1OC | 6.51µM* | i | -0.8% | -24.2% | 6.0%
Cc1cccc(C(=O)Oc2ccc(/C=N/O)cc2)c1 | i | i | 5.3% | ? | 0.7%
O=C(O)CNc1ccccc1C(=O)O | i | i | ? | 20.6µM* | 1.2%
C#CCN(C)Cc1ccccc1 | i | i | ? | -0.5% | ?
COc1cc(-n2c(N)c(C(=O)NCc3ccco3)c3nc4ccccc4nc32)cc(OC)c1OC | i | i | 11.6µM* | -8.4% | 9.2µM*
OC[C@@H]1[C@@H](c2ccc(F)cc2)C(c2cccc(Cl)c2)=NN1c1ccccc1 | ? | ? | 0.13µM* | -14.8% | 0.581µM*
CC(OC(=O)/C(C#N)=C/c1ccc(N(C)C)cc1)C(=O)N(C)c1ccccc1 (centres undefined) | 18.4µM* | i | 4.5% | -5.8% | ?
Cc1ccc(S(=O)(=O)NCCC(=O)NC2CCCCCC2)cc1C | 18.4µM* | i | -2.1% | 7.7% | -0.2%
